Reference: PubChem BioAssay (EPA / NIEHS)
Active and inactive are the calls of the source. The calls were made as follows: active = hit-call score of the fitted dose curve at least 0.9, where 1 is the maximum; inactive = score below 0.9.

Assay: ATG_GATA_CIS: Attagene CIS-FACTORIAL HepG2 Assay for human GATA Binding Protein (AID 2282944)
Conditions: HepG2 GATA cis-element reporter, Attagene multiplex mRNA; actives raise or lower the signal
Procedure: ATG_CIS is a cell-based, multiplexed-readout assay that uses HepG2, a human liver cell line, with measurements taken at 24 hours after chemical dosing in a 24-well plate.ATG_GATA_CIS is one of 52 assay component(s) measured or calculated from the ATG_CIS assay. It is designed to make measurements of mRNA induction, a form of inducible reporter, as detected with fluorescence intensity signals by Reverse transcription polymerase chain reaction (RT-PCR) and Capillary electrophoresis technology.Data from the assay component ATG_GATA_CIS was analyzed into 1 assay endpoint. This assay endpoint, ATG_GATA_CIS, was analyzed with bidirectional fitting relative to DMSO as the negative control and baseline of activity. Using a type of inducible reporter, measures of mRNA for gain or loss-of-signal activity can be used to understand the reporter gene at the transcription factor-level as they relate to the gene GATA1. Furthermore, this assay endpoint can be referred to as a primary readout, because this assay has produced multiple assay endpoints where this one serves a reporter gene function. To generalize the intended target to other relatable targets, this assay endpoint is annotated to the dna binding intended target family, where the subfamily is GATA proteins.
Human liver HepG2 cells are transiently transfected with multiple reporter transcription units (MRTUs) in 6-well plates using FuGene 6 reagent (Roche; 3 ml FuGene/1 mg DNA). The MRTU constructs are regulated by a cis-regulating element (promoter). […] A major difference between the CIS and TRANS system is that in CIS activities of endogenous TFs are measured, whereas the TRANS assay evaluates changes in activities of exogenous, chimeric NR-Gal4 proteins. […] At the end of 24 hour incubation, total RNA was isolated using TriZol reagent (Invitrogen). The isolated RNA is then reverse-transcribed using oligo(dT) primer and Mo-MLV reverse transcriptase (Invitrogen) with DNAse I (Ambion) treatment for 30 min. The one-tenth of the produced cDNA was amplified by PCR using Taq DNA polymerase (Invitrogen) and two reporter sequence-specific primers. The PCR products were fluorescently labeled by primer extension with 6-arboxyfluorescein (6-FAM) 5'-labeled reporter sequence-specific primer (2 min at 95 C, 20 s at 68 C and 10 min at 72 C) and these products were digested with 5U of HpaI (New England Biolabs) for 2h at 37 C. The fragments were purified using Qiaquick PCR columns (Qiagen), analyzed on an ABI 3130xL genetic analyzer (Applied Biosystems) with peak positions identified by using a set of X-rhodamine (ROX)-labeled MapMarker1000 molecular weight standards (BioVentures). The raw capillary electrophoresis data was processed using Attagraph software (Attagene).
In the case of `CCCCN(CCCC)N=O`, the outcome is reported as “inactive”.
For `Cc1ccc([N+](=O)[O-])cc1C`, the outcome was “inactive”.
For `C/C(=N\NC(=O)Nc1cc(F)cc(F)c1)c1ncccc1C(=O)O`, the outcome was “inactive”.
With `ClC1=C(Cl)C2(Cl)C3C(Cl)C(Cl)CC3C1(Cl)C2(Cl)Cl` (stereo not given) the outcome was “inactive”.
For `N#Cc1ccc(O)cc1`, the outcome was “inactive”.
With `CCCCc1ccc(O)cc1` the outcome was “inactive”.
In the case of `CC(C)Nc1ccc(Nc2ccccc2)cc1`, the outcome is reported as “inactive”.
For `OCC(F)(F)OC(F)(F)C(F)(F)OC(F)(F)C(F)(F)OC(F)(F)CO`, the outcome was “inactive”.
In the case of `N#C/C=C/c1ccccc1`, the outcome is reported as “inactive”.
In the case of `COC(=O)C(F)(F)C(F)(F)OC(F)(C(F)(F)F)C(F)(F)OC(F)=C(F)F` (stereo not given), the outcome is reported as “inactive”.
In the case of `Nc1ccc(Sc2ccc(N)cc2)cc1`, the outcome is reported as “inactive”.
With `Cc1ccc(O)cc1C` the outcome was “inactive”.
With `CCNc1nc(Cl)nc(NC(C)(C)C)n1` the outcome was “inactive”.
With `CCC1(c2ccccc2)C(=O)N=C(O)NC1=O` (stereo not given) the outcome was “inactive”.
In the case of `CCC(C)(C)c1ccc(O)cc1`, the outcome is reported as “inactive”.
For `O=C(O)C=CC(F)(C(F)(F)F)C(F)(F)F`, the outcome was “inactive”.
With `CCOP(=S)(OCC)SCSCC` the outcome was “inactive”.
For `O=c1[nH]c2ccccc2c(=O)o1`, the outcome was “inactive”.
With `O=S(=O)(c1ccc(O)cc1)c1ccc(O)cc1` the outcome was “inactive”.
For `OCC(F)(F)OC(F)(F)C(F)(F)OC(F)(F)CO`, the outcome was “inactive”.
In the case of `O=[N+]([O-])c1ccc(Cl)c(Cl)c1`, the outcome is reported as “inactive”.
For `Cn1[nH]nnc1=S`, the outcome was “inactive”.
With `ClC(Cl)=C(c1ccc(Cl)cc1)c1ccccc1Cl` the outcome was “inactive”.
In the case of `c1nc[nH]n1`, the outcome is reported as “inactive”.
With `O=C(O)C1C(C(=O)O)C2(Cl)C(Cl)=C(Cl)C1(Cl)C2(Cl)Cl` (stereo not given) the outcome was “inactive”.
With `CCCN(CCC)c1c([N+](=O)[O-])cc(C(C)C)cc1[N+](=O)[O-]` the outcome was “inactive”.
With `NNC(N)=S` the outcome was “inactive”.
With `O=S1(=O)OCC2C(CO1)C1(Cl)C(Cl)=C(Cl)C2(Cl)C1(Cl)Cl` (stereo not given) the outcome was “inactive”.
In the case of `CCOP(=S)(Oc1ccc([N+](=O)[O-])cc1)c1ccccc1` (stereo not given), the outcome is reported as “inactive”.
In the case of `CCOP(=S)(S)OCC`, the outcome is reported as “inactive”.
In the case of `CCN(CC)c1ccccc1`, the outcome is reported as “inactive”.
With `Nc1ccc(Cl)cc1` the outcome was “inactive”.
With `Nc1cc2c3c(c1)C(c1ccccc1)=N[C@@H](NC(=O)c1cccnc1)C(=O)N3CC2` the outcome was “inactive”.
For `Cc1ccc(N)cc1N`, the outcome was “inactive”.
With `Nc1ccc2ccccc2c1` the outcome was “inactive”.
For `CCOP(=S)(OCC)SCSc1ccc(Cl)cc1`, the outcome was “inactive”.
For `COC(N)=O`, the outcome was “inactive”.
In the case of `COP(=O)(O)OC`, the outcome is reported as “inactive”.
With `c1ccc2c(c1)Nc1ccccc1S2` the outcome was “inactive”.
For `CC(C)(C)c1ccc(O)cc1`, the outcome was “inactive”.
